# Screening data (PubChem)
# IL1B secr inh: inhibitors of inflammasome signaling (IL-1 beta secretion); THP-1 LPS/ATP IL-1B secretion, AlphaLISA, 16 h; active compounds read low; activity change, % at 57.5 µM; hit rate 4.7% among 360,000; in the data active means activity change below about -50%; inconclusive means mostly about -30% to -49%
#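 THP-1 cells pretreated 1 hr with compounds (up to 57.5 uM final), then stimulated with LPS (250 ng/mL final) plus ATP (1.25 mM final); secreted IL-1B measured by AlphaLISA after 16 hr, decreased signal indicating inhibition.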
# DT40 TDP1 CPT: growth inhibition of DT40 Tdp1-/-;hTDP1 cells with camptothecin (screen for TDP1 inhibitors); chicken DT40 Tdp1-/-;hTDP1 cells + 20 nM CPT, ATP luminescence, 48 h; Potency, µM (highest dose often 46.2 µM), hits mostly inhibitors; hit rate 12% among 420,000; further: nearly all actives have a fitted effect of over 55% in size
#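 Cell growth measured by CellTiter-Glo luminescence after a minimum 48 h, 37 C compound exposure with 20 nM CPT in Tdp1-knockout DT40 cells stably expressing hTDP1, seeded 400/well; qHTS titration format.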
# DT40 TDP1 no CPT: qHTS for Inhibitors of human tyrosyl-DNA phosphodiesterase 1 (TDP1): qHTS in cells in absence of CPT | DT40 Tdp1-/- hTDP1 cells, no CPT, ATP luminescence, 48 h | Potency, µM (top dose mostly 46.2 µM), most hits filed as inhibitors | hit rate 15% among 420,000 | AID 686978, 2013; further: nearly all actives have a fitted effect of over 55% in size
#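 DT40 Tdp1-/-;hTDP1 cells, no CPT (DMSO vehicle only), 400 cells/well; compounds pin-transferred; ≥48 hr, 37 °C; CellTiter-Glo 30 min RT dark, luminescence read.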
# HT1080NT lethal: kills 2HG-producing HT-1080-NT fibrosarcoma cells; HT-1080-NT fibrosarcoma viability, CellTiter-Glo ATP luminescence, 48 h; Potency, µM (series often up to 46.1 µM), usual class: cytotoxic; hit rate 1.6% among 360,000;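 further: NT is the 2HG producing partner of a matched IDH1 knockdown line; nearly all actives have a fitted effect of over 55% in size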
#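 Fibrosarcoma NT cells, 750 per well in 5% FBS RPMI, were exposed to compound for 48 hours. Viability: CellTiter-Glo luminescence.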
# HT1080 IDH1KD tx: HT-1080 IDH1 knockdown cell toxicity (counter line). Potency, µM (titrated, usually from 46.1 µM), actives largely listed as cytotoxic. HT-1080 IDH1 knockdown viability, ATP luminescence, 48 h. hit rate 2% among 360,000
#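 In this qHTS, HT-1080 cells depleted of IDH1 are exposed for 48 h at 37 °C to compound titrations. Toxicity is scored from CellTiter-Glo luminescence, with DMSO as full viability and medium alone as none.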
# Numbers stand for hits; - = inactive; ? = inconclusive; . = no result given; [ ] = dose if it differs, or a comment. Hits are enriched below; roughly 19% of the tested compounds scored in any of these assays. Unless noted, the call rests on the fitted dose curve; in most records, active means well fitted curve in the direction sought with a large enough effect; inconclusive means small, poorly fitted or top-dose-only effect, or another doubt; inactive means no such curve, though single readings can be large; an effect the other way counts as inactive or inconclusive.
SMILES,IL1B secr inh,DT40 TDP1 CPT,DT40 TDP1 no CPT,HT1080NT lethal,HT1080 IDH1KD tx
Cc1ccc2oc(=O)c3cc(C(=O)Nc4ccc(F)cc4F)sc3c2c1,.,?,26µM,.,.
O=S(=O)(NCCS(=O)(=O)N1CCN(c2cccc(Cl)c2)CC1)c1ccc(F)cc1,.,-,20.6µM,.,.
COc1ccc(OCC(O)CN(CCO)CC(O)Cn2ccc3ccccc32)cc1 (configuration not stated),-,-,?,-,-
CCOC(=O)[C@]12CCC=C1N(Cc1ccco1)C(=O)[C@H](CC(=O)NCC13CC4CC(CC(C4)C1)C3)C2,-,?,?,?,?
COc1cc(-c2ccc3oc(-c4cccc(C)c4)c(C#CC4(O)CCCCC4)c3c2)cc(OC)c1OC,-63,16µM,16µM,-,-
COc1ccc(NC(=O)c2sc3nc(N4CCOCC4)c4c(c3c2N)CC(C(C)C)OC4)c(OC)c1 (configuration not stated),-,-,-,-,-
Cc1c(CCC(=O)N2CCC(C(=O)O)CC2)c(=O)oc2cc3oc4c(c3cc12)CCCC4,-,?,15µM,-,-
COc1cc(CCN2C(=O)c3cccc4cccc(c34)C2=O)c(S(=O)(=O)N2CCC(C)CC2)cc1OC,-,26µM,2.6µM,-,-
CC1=C(C(=O)Nc2ccccc2C)C(c2ccncc2)n2nc(SCc3ccccc3Cl)nc2N1 (configuration not stated),.,-,-,.,.
C/C(CC(=O)Nc1ccc(N(C)C)cc1)=N\NC(=O)c1ccc([N+](=O)[O-])cc1Cl,-,?,20.6µM,-,-
CCOc1ccc(C(=O)NCC(=O)NCC(c2ccc(OC)cc2)N2CCCC2)cc1 (configuration not stated),-,-,-,-,-
CCn1cc(C(=O)OCC(=O)Nc2ccc(C(C)C)cc2)c(=O)c2ccc(C)nc21,-,-,-,-,-
CCCCCSc1nc2sc3c(c2c(=O)n1-c1ccc(OC)cc1)CCN(C(C)=O)C3,.,?,26µM,.,.
CCOCCCN1C(=O)C(=O)N(CC(=O)N2c3ccccc3NC(=O)CC2C)C1=O (configuration not stated),-,-,-,-,-
COc1cc2c(-c3ccccc3C)nc3c(c(C)nn3-c3ccccc3)c2cc1OC,.,23µM,?,.,.
c1cncc(OC2CCN(Cc3ccc4c(c3)CN(Cc3ccc5c(c3)OCO5)CCO4)CC2)c1,.,-[9.04 µM],?,.,.
CCC/C=C/c1ccc(CN2C(C)C(=O)N(Cc3cn(CC4CCCCC4)nn3)CCS2(=O)=O)cc1 (configuration not stated),-,?,20.6µM,-,-
C/C(=N/NC(=O)CN(c1ccccc1)S(=O)(=O)c1ccccc1)c1ccccc1O,-,18µM,9.2µM,?,?
O=C(Nc1ccccc1)N1CCC2(CC1)CCN(S(=O)(=O)c1ccccc1)CC2,.,-,-,.,.
CCN(CC)CCC(c1ccc2c(c1)OCO2)c1c(O)cc(OC)cc1OC (configuration not stated),-,21µM,18µM,-,-
O=C(Nc1cccnc1)c1ccc(-c2cc(Cl)ccc2Cl)o1,-,?,20.6µM,-,-
CCC(C)Cn1cnc2c(SCc3ccccn3)nc(N)nc21 (configuration not stated),-,-,?,-,-
COc1cc(-c2noc(C)c2C(=O)NCCc2c[nH]c3ccccc23)cc(OC)c1OC,-,?,?,-,-
COCCNC(=O)C(=O)c1c(-c2ccccc2)[nH]c2ccccc12,-,-,-,-,-
S=C(NCCc1ccccc1)N/N=C/c1cccc(Cl)c1Cl,-,-,-,-,-
CC1(C)Cc2c(c(N3CCOCC3)nc3sc4c(NCCN5CCOCC5)nnnc4c23)CS1,-,?,12µM,-,-
